This note sets out measurements from PubChem BioAssay (NCI).

Compounds without any hit were thinned out: in the full panel of roughly 83,000, 20% have a hit.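 Compound tested at a single concentration for 48 hours in 96-well plates; a percent growth value below 10 was scored as active.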 Values without a mark were called inactive. The source made the active and inactive calls.

Test systems include NCI-H23 lung; NCI-H226 lung; NCI-H322M lung; HOP-62 NSCLC; NCI-H460 lung; HOP-92 NSCLC; NCI-H522 lung; A549/ATCC NSCLC; 786-0 renal; COLO 205 colon.
What all share (assay): NCI-60 one-dose screen, 48 h (100 = growth as untreated, 0 = no growth, -100 = all killed)
Conditions in all cases: 10 µM unless noted

With `COc1ccc(CN2CCc3c(Cl)nc(N)nc3C2=O)c(OC)c1`, the growth is -62.1% [100 µM] (active) in the assay with NCI-H23 lung; 5.05% [100 µM] (active) in the assay with NCI-H226 lung; 14.9% [100 µM] in the assay on NCI-H322M lung; 40% [100 µM] in the assay with HOP-62 NSCLC; 1.6% [100 µM] (active) in the assay with NCI-H460 lung; -15.2% [100 µM] (active) with HOP-92 NSCLC. Moreover, the growth in the assay on NCI-H522 lung was 15.7% [100 µM]; in the assay on A549/ATCC NSCLC, 35.4% [100 µM]; in the assay with 786-0 renal it was 19.6% [100 µM]; with COLO 205 colon, -48.6% [100 µM] (active).
For `CONC1=Nc2cc(NC(N)=NCc3ccccc3)c(N(C)C3CCCCC3)cc2OC1`, the growth in the assay with NCI-H23 lung is 68.3%; in the assay on NCI-H226 lung it was 67.3%; with NCI-H322M lung, 87%; with HOP-62 NSCLC, 82.3%; in the assay on NCI-H460 lung, 59.7%; with HOP-92 NSCLC it was 35.4%. In addition, the growth is 59.3% in the assay on NCI-H522 lung, 78.7% in the assay on A549/ATCC NSCLC, 71.2% with 786-0 renal and -36.1% (active) in the assay with COLO 205 colon.
With `O=C(c1ccc(Nc2nccc(NCCCNc3ccnc4cc(Cl)ccc34)n2)cc1)N1CCCCC1`, the growth in the assay with NCI-H23 lung is 32.4%; in the assay on NCI-H226 lung, 84.9%; with NCI-H322M lung it was 57.6%; in the assay with HOP-62 NSCLC, 57.5%; with NCI-H460 lung, 11.3%; with HOP-92 NSCLC it was 64.3%. Further, the growth was 38.2% in the assay on NCI-H522 lung, 19.1% in the assay on A549/ATCC NSCLC, 32.9% in the assay on 786-0 renal and 27.2% in the assay on COLO 205 colon.
Regarding `N#C/C(=C\c1ccccc1Cl)c1cc2ccccc2[nH]1`, the growth in the assay on NCI-H23 lung is 82.8%; in the assay on NCI-H226 lung, 75.2%; in the assay on NCI-H322M lung, 89.5%; with HOP-62 NSCLC it was 65.3%; in the assay with NCI-H460 lung it was 90.5%; in the assay on HOP-92 NSCLC it was 37.3%. Moreover, the growth in the assay with NCI-H522 lung is 82.5%; with A549/ATCC NSCLC, 90.5%; with 786-0 renal it was 99.6%; with COLO 205 colon, 105%.
As to `Cc1ccc(S(=O)(=O)OC[C@@]2(C)CC[C@]3(C)CC[C@]4(C)C(=CC[C@@H]5[C@@]6(C)CCCNC(C)(C)[C@@H]6CC[C@]54C)[C@@H]3C2)cc1`, the growth with NCI-H23 lung was -64.5% (active); with NCI-H226 lung, 19.7%; in the assay with NCI-H322M lung it was -87.4% (active); with HOP-62 NSCLC, -82.8% (active); with NCI-H460 lung, -74.6% (active); in the assay with HOP-92 NSCLC it was -71.2% (active). Also, the growth in the assay with NCI-H522 lung is -81.5% (active); in the assay with A549/ATCC NSCLC, -75.9% (active); with 786-0 renal it was -79% (active); in the assay on COLO 205 colon, -82.6% (active).
On to `Nc1nc2ccccc2c2c(=O)c3ccc(Cl)cc3sc12`, for which the growth was 92% in the assay with NCI-H23 lung; 98.9% in the assay with NCI-H226 lung; 103% with NCI-H322M lung; 99.1% in the assay with HOP-62 NSCLC; 72.7% in the assay with NCI-H460 lung; 84.1% with HOP-92 NSCLC. The growth in the assay on NCI-H522 lung is 94.3%; in the assay on A549/ATCC NSCLC, 94.7%; with 786-0 renal it was 99.1%; with COLO 205 colon, 98.4%.
Consider `Nc1nc(N)c2c(n1)NC(c1cccc(Nc3ccnc4cc(C(F)(F)F)ccc34)c1)CC(c1ccc(F)cc1)=N2` (stereo not given), for which the growth was 70.4% in the assay on NCI-H23 lung; 80% with NCI-H226 lung; 86.4% with NCI-H322M lung; 48.7% with HOP-62 NSCLC; 18% with NCI-H460 lung; 31.6% in the assay on HOP-92 NSCLC. Moreover, the growth with NCI-H522 lung is 48.2%; in the assay with A549/ATCC NSCLC, 40.1%; in the assay on 786-0 renal, 60.4%; with COLO 205 colon it was 29.1%.
As to `COc1ccc(-c2cc3cnc4ccccc4c3oc2=O)cc1`, the growth was 94.4% with NCI-H23 lung; 103% in the assay on NCI-H226 lung; 94.5% with NCI-H322M lung; 105% in the assay with HOP-62 NSCLC; 104% with NCI-H460 lung; 73.5% with HOP-92 NSCLC. The growth is 97.4% in the assay with NCI-H522 lung, 101% in the assay with A549/ATCC NSCLC, 89% in the assay with 786-0 renal and 103% in the assay with COLO 205 colon.
For `Cc1ccc(C(=O)N(CCCN)[C@@H](c2nc3cc(Cl)ccc3c(=O)n2Cc2ccccc2)C(C)C)cc1`, the growth is 8.15% (active) with NCI-H23 lung; 22.6% with NCI-H226 lung; -9.48% (active) with NCI-H322M lung; -28% (active) with HOP-62 NSCLC; -72.4% (active) in the assay with NCI-H460 lung; -16.3% (active) in the assay with HOP-92 NSCLC. The growth with NCI-H522 lung is -45.9% (active); in the assay on A549/ATCC NSCLC, -40% (active); in the assay with 786-0 renal, -13.7% (active); in the assay with COLO 205 colon it was -72.3% (active).
With `O=C1C(c2c[nH]c3ccccc23)=C(c2coc3cc(Br)ccc23)C(=O)N1O`, the growth with NCI-H23 lung was 93.1%; with NCI-H226 lung it was 87.1%; in the assay with NCI-H322M lung it was 97.1%; in the assay with HOP-62 NSCLC, 104%; with NCI-H460 lung it was 97.2%; in the assay with HOP-92 NSCLC it was 92.1%. For the same compound, the growth is 89.4% in the assay with NCI-H522 lung, 98.4% in the assay on A549/ATCC NSCLC, 94.6% in the assay with 786-0 renal and 117% in the assay on COLO 205 colon.
As for `CC12OC(CC(O)C1O)n1c3ccccc3c3c4c(c5c6ccccc6n2c5c31)C(=O)N(CCN1CCOCC1)C4=O` (stereo not given), the growth in the assay with NCI-H23 lung is -6.63% (active); with NCI-H226 lung it was -35.6% (active); in the assay with NCI-H322M lung, 14.5%; in the assay with HOP-62 NSCLC, -11.7% (active); with NCI-H460 lung, -12.5% (active); in the assay on HOP-92 NSCLC, 19.6%. In addition, the growth in the assay with NCI-H522 lung was -16.3% (active); in the assay with A549/ATCC NSCLC, -31.8% (active); with 786-0 renal, 1.94% (active); in the assay with COLO 205 colon, -2.3% (active).
Regarding `C=C(C)[C@@H]1CC[C@]2(C(=O)O)CC[C@]3(C)[C@H](CC[C@@H]4[C@@]5(C)CCC(N)C(C)(C)[C@@H]5CC[C@]43C)[C@@H]12` (stereo not given in full), the growth in the assay with NCI-H23 lung is 81.5%; with NCI-H226 lung it was 100%; in the assay with NCI-H322M lung, 68.9%; in the assay with HOP-62 NSCLC, 80.4%; in the assay with NCI-H460 lung, 33.1%; in the assay with HOP-92 NSCLC, 88.1%. Moreover, the growth was 11.7% in the assay with NCI-H522 lung, 47.9% in the assay on A549/ATCC NSCLC, 0.398% (active) in the assay on 786-0 renal and -21.4% (active) with COLO 205 colon.
